Data from PubChem BioAssay AID652039 (The Scripps Research Institute Molecular Screening Center, 2013).
Out of some 370,000 compounds screened, about 3,300 (0.89%) were called active.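 Rule for the calls: active = activation above the mean of all tested compounds plus 3 SD, computed per campaign excluding outliers beyond control limits (cut at about 13% in these data); inactive = the rest.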 The sample as a whole holds a higher share of actives than the screen did.

biological target: Kallikrein-7 (Homo sapiens) (UniProt P49862); experiment: activation of human kallikrein-7 proenzyme – biochemical, fluorescence intensity, primary screen (AID 652039); settings: purified proKLK7, EDANS-DABCYL substrate fluorescence; at 7 µM; hits give high values; 100% is mature enzyme control, 0% vehicle
Sequence (P49862 whole entry, looked up): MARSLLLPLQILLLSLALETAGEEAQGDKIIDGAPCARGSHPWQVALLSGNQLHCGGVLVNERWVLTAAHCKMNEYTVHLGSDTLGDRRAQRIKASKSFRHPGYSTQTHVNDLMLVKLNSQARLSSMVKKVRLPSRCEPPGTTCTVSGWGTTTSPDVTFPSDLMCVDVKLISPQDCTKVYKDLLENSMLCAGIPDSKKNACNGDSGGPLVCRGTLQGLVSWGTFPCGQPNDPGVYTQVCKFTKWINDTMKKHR

activation, inactive:
Cc1ccccc1NC(=O)Cn1c(=O)n(CC2CCCO2)c(=O)c2ccccc21 (stereo not drawn) 0.23%, O=C(C1CCCN1S(=O)(=O)c1ccccc1)N1CCc2ccccc2C1 (stereo not drawn) -0.08%, CN1C(=O)c2cc(NS(C)(=O)=O)ccc2OC[C@@H]2O[C@@H](CC(=O)NCc3ccc(-c4ccccc4)cc3)CC[C@H]21 -0.3%, COc1ccc(C2CC=C(C(=O)O)C(c3ccccc3F)N2S(=O)(=O)c2ccc(C)cc2)cc1OC (stereo not drawn) 0.12%, CCC(=O)Nc1ccc2c(c1)C(=O)N(C)[C@H]1CC[C@H](CC(=O)NCCOC)O[C@@H]1CO2 -0.03%, O=S1(=O)c2ccc(Br)cc2OC[C@@H](Cc2ccccc2)N1Cc1cn(Cc2ccco2)nn1 0.26%, Cc1ccc(C2=CCN(C)C(=O)N2c2ccc(Cl)cc2)cc1 0.11%, COC(=O)C1CN(CC(C)C)CCS(=O)(=O)N1Cc1ccc(C)cc1 (stereo not drawn) -0.1%, O=C(NCC1COc2ccccc2O1)c1ccc(NC(=O)c2cc(F)ccc2F)cc1 (stereo not drawn) 1.38%, O=C(NCc1cccs1)C1CCN(S(=O)(=O)c2ccccc2[N+](=O)[O-])CC1 0.23%, COC(=O)C1CN(Cc2ccc(F)cc2)CCS(=O)(=O)N1Cc1ccc(Cl)cc1 (stereo not drawn) -0.13%, Cc1ccccc1NC(=O)COC(=O)c1ccc(Sc2ncn[nH]2)c([N+](=O)[O-])c1 0.34%, CCCCCCNC(=O)O[C@H]1CN(C(=O)OC(C)C)N(C(=O)OC(C)C)[C@@H]2CN(S(=O)(=O)c3ccc(C)cc3)C[C@]12O -0.38%, FC(F)(F)c1cccc(Cn2ccc3ccc(-c4ccc5ccn(Cc6ccccc6)c5c4)cc32)c1 -1.25%, Cc1ccc(NS(=O)(=O)c2ccc3c(c2)NC(=O)CO3)cc1 -0.54%, CC(CCN1CCC(C(O)(c2ccccc2)c2ccccc2)CC1)Oc1ccc([N+](=O)[O-])cc1Cl (stereo not drawn) -0.54%, O=C(NC1CCCCN(Cc2cccc(C(F)(F)F)c2)C1=O)c1ccccc1I (stereo not drawn) 0.36%, CC(C)c1ccc(C(=O)OC2CCOC2=O)cc1 (stereo not drawn) -0.06%, COc1cc(C(=O)N2CCN(C)CC2)cc(OC)c1OC -0.27%, CC(C)CNc1cccc2c1S(=O)(=O)N(Cc1cn(Cc3ccccc3C(F)(F)F)nn1)Cc1ccccc1O2 -7.19%, COC(=O)C1=C(C(=O)c2ccc(C)cc2)C(c2ccccc2)n2nnnc2N1 (stereo not drawn) -0.19%, COC(=O)C[C@@H]1CC[C@H]2[C@@H](COc3ccc(NS(=O)(=O)CC(F)(F)F)cc3C(=O)N2C)O1 -0.11%, CCN(CC)Cc1c(C(=O)N/N=C/c2cccc(OCc3ccc(F)cc3)c2)nnn1-c1nonc1N 0.38%, COC(=O)[C@H](C(C)C)N(CCCc1cn(Cc2ccccc2)nn1)S(=O)(=O)c1ccc(F)cc1Br -0.13%, COC(=O)C[C@@H]1CC[C@@H]2[C@@H](COc3ccc(NC(=O)Nc4ccc(F)c(F)c4)cc3C(=O)N2C)O1 0.06%, CCOc1ccc(N(CC(=O)Nc2c(C)n(C)n(-c3ccccc3)c2=O)S(=O)(=O)c2ccc(Cl)s2)cc1 -0.38%, O=C(CSc1nnc(-c2ccccn2)n1-c1ccccc1)Nc1ccc2cn[nH]c2c1 0.28%, CCOC(=O)CSc1nc2c(c(=O)n(Cc3ccccc3Cl)c(=O)n2C)n1C -0.44%, Cc1cccc(C(=O)Nc2c(-c3ccc(F)cc3)nc3ncccn23)c1 8.91%, COc1cc(C(=O)NC(=S)NCc2ccco2)cc(OC)c1OC 0.52%, COC(=O)C[C@@H]1CC[C@@H]2[C@H](COc3ccc(NC(=O)c4cccc(F)c4)cc3C(=O)N2C)O1 -0.18%, Cc1ccc(C)c(NC(=O)CCS(=O)(=O)c2ccccc2)c1 -0.69%, COc1cccc(-c2ccc3c(c2)S(=O)(=O)c2cccc(C(=O)O)c2C3=O)c1OC -0.11%, COc1ccccc1CCNC(=O)C1CCN(c2nc(C)cc(C)n2)CC1 -0.66%, C/C=C(/C)C(=O)OC1Cc2c(ccc3ccc(=O)oc23)OC1(C)C (stereo not drawn) 0.3%, CN(CC1CCCO1)S(=O)(=O)c1ccc(C(=O)Nc2ccc(F)cc2)cc1 (stereo not drawn) -0.36%, Cc1nc2ccccn2c(=O)c1NC(=O)c1cccs1 0.03%, C=CCCC(=O)Nc1nc(C)c(-c2csc(Nc3ccc(Cl)cc3)n2)s1 -1.66%, Cc1cc(=O)oc2c1ccc1ccccc12 -3.76%, CCOC(=O)N1CCN(C(=O)C[C@@H]2C(=O)N(CCc3ccc(Cl)cc3)C3=CCCC[C@]32C(=O)OCC)CC1 0.7%, Cc1c(C(C)c2ccccc2O)[nH]c2ccccc12 (stereo not drawn) 0.01%, O=C(NCc1ccco1)C1CCCN(S(=O)(=O)c2ccc(Cl)s2)C1 (stereo not drawn) -0.13%, O=C(CSc1nnc(COc2ccccc2)n1-c1ccc(Cl)cc1)Nc1ccc2c(c1)OCO2 0.41%, COc1ccc(N2CCN(C(=O)Cn3cnc4sc(C)c(S(=O)(=O)N5CCOCC5)c4c3=O)CC2)cc1 -0.12%, COc1ccc(C(=O)OCCN(C)C2CN(Cc3cn(Cc4cccc(C)c4)nn3)S(=O)(=O)C2)cc1OC (stereo not drawn) 0%

activation, active:
CC(C)Cc1nc(Nc2ccc(S(=O)(=O)N3CCCC3)cc2)c2nnn(Cc3ccccc3)c2n1 18%, COc1cc(/C=N\NC(=O)c2nonc2N)c(OC)cc1Br 163%, CC(C)(C)Nc1c(-c2cccs2)nc2ccccn12 27%, O=C(O)c1ccc2c(c1)C(=O)N(c1ccc(/C=C/C(=O)c3ccccc3)cc1)C2=O 108%, COc1cc(C(=O)N2C(=O)c3cccc(N)c3C2=O)cc(OC)c1OC 50.3%, CC(=O)Nc1nc(C)c(-c2csc(Nc3ccc(S(N)(=O)=O)cc3)n2)s1 118%, CN(C)CCN1CCN(c2cc(-c3cccc(Cl)c3)nc3ccnn23)CC1 18.8%, Cc1c(C)c2c(OCC(=O)NCCCO)cc3c(c2oc1=O)CCC(C)(C)O3 40.1%, CC(OC(=O)c1ccccc1NCCO)C(=O)Nc1ccnn1C(C)C (stereo not drawn) 32.9%, Cc1cc(=O)oc2c3c(cc(OCC(=O)N[C@H](C(=O)O)c4ccccc4)c12)OC(C)(C)CC3 47.5%, O=c1c(-c2ccccc2)coc2c(CN3CCOCC3)c(O)ccc12 45.3%, CCCn1c(=NC(C)=O)c(C(=O)OCC)cc2c(=O)n3ccccc3nc21 24.2%, Cc1cccn2c(=O)c3cc(C#N)c(=NC(=O)c4cccnc4)n(CC4CCCO4)c3nc12 (stereo not drawn) 17.3%
